Records with an inconclusive call do not appear. Where a call stands in place of a potency, no number is given. Calls of active or inactive are those of the source. The call rests on the fitted dose curve; in most records, active means well fitted cell-killing curve with a large enough effect in the repeat runs; inconclusive means weak or mixed curves, or effect the other way; inactive means flat fitted curve, though single readings scatter.
Tests used:
[1] = cAMP Responsive Elements (CRE) small molecule antagonists, cell-based qHTS assay: qHTS cell viability counter screen (AID 2060913); further: nearly all actives have a fitted effect of over 40% in size
How it was run: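 CRE-bla HEK293T cells were seeded in assay medium with 10% dialyzed FBS, incubated 18 hrs at 37 C, then exposed to compounds plus 0.25 uM final NKH477 for 3 hrs. Viability was read by CellTiter-Glo luminescence after 30 min, in the same wells.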

[2] = cAMP Responsive Elements (CRE) small molecule agonists, cell-based qHTS assay: qHTS cell viability counter screen (AID 2060914);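 further: viability read after 3 h of compound exposure; nearly all actives have a fitted effect of over 50% in size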
How it was run: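 CRE-bla HEK 293T cells, plated 18 h at 37 °C, were exposed to compounds for 3 h at 37 °C/5% CO2. Viability was then measured in the same wells by CellTiter-Glo luminescence after 30 min at room temperature.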

Structure (SMILES) | Potency [1] | Potency [2]
Nc1cc(Cl)ccc1O | inactive | inactive
CC(Cl)(Cl)Cl | inactive | inactive
[C-]1=CC=CC1.[Cl][Zr+2][Cl].c1cc[cH-]c1 | inactive | inactive
CC1(C)C(=O)NC(=O)NC1=O | inactive | inactive
CCOP(=S)(OCC)SCn1c(=O)oc2cc(Cl)ccc21 | inactive | inactive
Cc1cc(C)cc(C)c1 | inactive | inactive
CCCCC(CC)COC(=O)c1c(Br)c(Br)c(Br)c(Br)c1C(=O)OCC(CC)CCCC (stereo not drawn) | inactive | inactive
CC(Cc1ccccc1)NCCn1cnc2c1c(=O)n(C)c(=O)n2C (stereo not drawn) | inactive | inactive
Nc1ccccc1C(=O)O | inactive | inactive
CC(=O)OC(c1ccccc1)C(Cl)(Cl)Cl (stereo not drawn) | inactive | inactive
CCC[CH2][Sn]([CH2]CCC)([O]C(C)=O)[O]C(C)=O | inactive | inactive
N#CC(c1ccccc1)c1ccccc1 | inactive | inactive
CS(=O)(=O)Cl | inactive | inactive
COC(=O)C(C)N(C(=O)c1ccco1)c1c(C)cccc1C (stereo not drawn) | inactive | inactive
